Screens (PubChem BioAssay)
JMJD2A Tudor: JMJD2A Tudor domain (human) inhibition. O75164. AlphaScreen JMJD2A-Tudor / H3K4me3 peptide binding. Potency, µM (series often up to 114 µM), for inactives: at the highest dose activity change, negative = inhibition, most hits filed as inhibitors. 390,000 compounds, 4.4% hits; note: % is set by controls: 0 for no effect and ±100 for the full control effect; nearly all actives have a fitted effect of over 50% in size
BAZ2B inh: blocks human BAZ2B; Q9UIF8; AlphaScreen BAZ2B-H3K14Ac peptide displacement; Potency, µM (doses to about 114 µM), without a hit: at the top dose activity change, negative = inhibition, hits mostly inhibitors; 360,000 compounds, 4.4% hits; note: % is set by controls: 0 for no effect and ±100 for the full control effect; nearly all actives have a fitted effect of over 60% in size
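BAZ2B (50 nM) with biotin-H3(5-23)K14Ac peptide (50 nM) in PBS pH 7.4, 0.01% Tween-20, preformed 30 min, then compound 30 min at room temperature; top concentration 110uM. AlphaScreen streptavidin donor/nickel chelate acceptor beads (10 ug/mL final), 20 min dark, signal read.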
HP1b binding inh: blocks HP1-beta chromodomain binding to methylated histone tails; P83916; 390,000 compounds, 0.56% hits; Potency, µM (top dose mostly 114 µM), for inactives: at the top dose activity change, negative = inhibition, most hits filed as inhibitors; AlphaScreen HP1-beta / biotin-H3K9me3 peptide binding; AID 540317; note: nearly all actives have a fitted effect of over 70% in size
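AlphaScreen: HP1-beta (50 nM) preformed 30 min with biotin-H3(1-18)K9me3 peptide (50 nM) in PBS pH 7.4, 0.01% Tween-20. Compound added for 30 min at RT, then streptavidin donor/nickel chelate acceptor beads (10 ug/mL) for 30 min.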
Sfp inh: Sfp phosphopantetheinyl transferase inhibition; Q9F4F7; Biochemical Sfp PPTase activity, qHTS; Potency, µM, without a hit: largest response in the series, negative = inhibition, usual class: inhibitors; 310,000 compounds, 3.5% hits; AID 1490;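 note: the enzyme is Sfp with the accession as filed and its product quenches rhodamine fluorescence; 0% = enzyme reaction without inhibitor and -100% = no enzyme wells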
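Buffer: 50 mM Hepes-Na pH 7.6, 10 mM MgCl2, 0.01% Nonidet P-40, 0.01% BSA. Enzyme 15 nM, pre-exposed to compound 15 min; substrates then added and fluorescence change tracked over 30 min.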
G9a inh: G9a (human) methyltransferase inhibition; Potency, µM (titrated, usually from 102 µM), for the others: top-dose activity, negative = inhibition, hits mostly inhibitors; 350,000 compounds, 8.8% hits; G9a H3K9 monomethylation, AlphaScreen, 2 h; AID 504332; note: % is set by controls: 0 for no effect and ±100 for the full control effect; nearly all actives have a fitted effect of over 75% in size
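Chemiluminescent proximity detection of H3K9 monomethylation, read after 10 min bead incubation in the dark. Reaction: 20 nM G9a, 500 nM biotin-H3K9 peptide, 20 uM SAM cofactor, 2 h, room temperature, following 15 min enzyme-compound preincubation.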
L3MBTL1 inh: inhibitors of human L3MBTL1 | Q9Y468 | AlphaScreen L3MBTL1–H3K9me1 peptide binding | Potency, µM (series often up to 57.1 µM), for the others: top-dose activity, negative = inhibition, actives largely listed as inhibitors | 230,000 compounds, 0.66% hits | AID 485360; note: % is set by controls: 0 for no effect and ±100 for the full control effect; nearly all actives have a fitted effect of over 60% in size
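Displacement of a biotinylated histone H3(1-15) peptide monomethylated at Lys9 (75 nM) from L3MBTL1 (50 nM) was measured by AlphaScreen after a 30 min room-temperature compound incubation; cefsulodin titration served as intraplate control.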
An asterisk follows results filed as active; ? = inconclusive; . = no result given; [ ] = another dose, or the depositor's remark. This is a sample that favours compounds with a hit; in the whole collection about 12% have one here. Calls come from the whole dose curve; as a rule, active = well fitted curve in the direction sought with a large enough effect; inconclusive = small, poorly fitted or top-dose-only effect, or another doubt; inactive = no such curve, though single readings can be large; an effect the other way counts as inactive or inconclusive. Potency is the fitted concentration of half-maximal effect.

SMILES | JMJD2A Tudor | BAZ2B inh | HP1b binding inh | Sfp inh | G9a inh | L3MBTL1 inh
CC(=O)NS(=O)(=O)c1ccc(NC(=O)/C=C/c2ccc(C)o2)cc1 | 35µM* | -20% | ? | 5µM* | 22µM* | ?
COc1cc(/C=C/C(=O)OCC(=O)Nc2oc(C)c3c(C)n[nH]c(=O)c23)ccc1OC(F)F | -7% | 0% | 58% | . | 14µM* | 5%
CCOc1cc(C(Nc2cc(C)ccn2)c2ccc3cccnc3c2O)ccc1OC (stereo unspecified) | 18µM* | 10µM* | 14µM* | . | 3.2µM* | .
COc1ccc(CN2CCNC(=O)C2CC(=O)NCc2cc(C)n(C)n2)c(F)c1 (stereo unspecified) | -8% | 1% | 45% | -3% | 25µM* | .
CSc1ccc(C(=S)N2CCN(Cc3ccccc3)CC2)cc1 | ? | ? | -36% | 14µM* | 32µM* | .
O=C(C1CCN(C2CCN(Cc3ccc4c(c3)CCO4)CC2)CC1)N1CCOCC1 | -10% | 4% | 26% | 10% | -20% | -1%
Cc1ccc2nc(-c3cccc(Cl)c3)c(Nc3ccc4c(c3)OCO4)n2c1 | -16% | . | 31% | . | ? | .
Cc1cc(S(=O)(=O)N2CCCC(N3CCOCC3)C2)c(C)cc1Cl (stereo unspecified) | -17% | -32% | -20% | 4% | 45µM* | -7%
Cc1cc(C(=O)CSc2nc(N)cc(N)n2)c(C)n1-c1cccc(F)c1 | 28µM* | ? | ? | -19% | -18%[59 µM] | -16%
CCN(C(=O)c1sc2nc3n(c(=O)c2c1C)CCCC3)c1ccccc1F | -26% | -3% | 79% | . | 13µM* | .
O=C(CSc1nncn1-c1ccccc1)NC1CCCCC1 | -16% | -2% | 12% | 27% | -4% | 23%
COC(=O)c1ccc(/C=N/N2CCN(Cc3ccccc3)CC2)cc1 | -20% | -8% | 12% | ? | ? | -6%
CCOc1cccc(-c2c(C(=O)N/N=C/c3ccoc3)nnn2-c2nonc2N)c1 | 25µM* | 79µM* | -17% | 13% | 54% | .
CCC(=O)N(c1nnc(SCC(=O)Nc2ccc(N3CCOCC3)cc2)s1)C1CC1 | -7% | -5% | 30% | . | 21%[12.7 µM] | 0%
CCCn1c2ccc(C)cc2c2n[nH]c(=S)nc21 | -25% | -36% | 26% | 40µM* | ? | .
CC(=O)/C(=N\Nc1ccccc1)Sc1nncn1C | 20µM* | ? | 18% | 20µM* | 4µM* | 6%
Cc1sc2ncnc(SCC(=O)NNC(=O)c3ccco3)c2c1C | -3% | ? | 48% | -17% | -30% | 8%
CCN(CC)C(=O)Cn1c(=O)n(CCCCCC(=O)NCc2ccccc2Cl)c(=O)c2sccc21 | -3% | 3% | 16% | . | -21%[59 µM] | .
COc1ccccc1NS(=O)(=O)c1cc(NC(=O)Cc2n[nH]c(=O)c3ccccc23)ccc1Cl | -28% | . | 4% | . | . | 1%
COc1ccccc1CNC(=O)c1oc2ccc(S(=O)(=O)N3CCOCC3)cc2c1C | -14% | -2% | -6% | 3% | 8%[59 µM] | .
COc1ccc(-c2nc(CNC(=O)Nc3ccccc3)c(C)o2)cc1 | -4% | -24% | 33% | . | 13%[59 µM] | .
O=C(CN1C(=O)C2C3c4ccccc4C(c4ccccc43)C2C1=O)Nc1ccccc1C(=O)O (stereo unspecified) | -12% | 4% | 25% | -17% | 0%[59 µM] | 36%
C[C@@H]1CC[C@@]2(OC1)OC1CC3C4CC=C5CC(O)CCC5(C)C4CCC3(C)C1[C@@H]2C (stereo partly specified) | . | . | . | 1% | . | .
